A selection: hits, their analogues and other compounds. The true share with any hit is near 4.1%.
ALR inh: human ALR oxidase inhibition via reduced H2O2 | P55789 | purified ALR, DTT oxidation, H2O2 HRP-luminol luminescence | inhibition, % (concentration not given with the values) | 290,000 compounds, 3.8% hits;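 active means mean replicate inhibition above about 79%, with every replicate also reaching it, limit read from the data; inconclusive means only one of the two criteria met; inactive means mean below limit and not every replicate reaching it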
Target sequence (P55789 whole entry, looked up): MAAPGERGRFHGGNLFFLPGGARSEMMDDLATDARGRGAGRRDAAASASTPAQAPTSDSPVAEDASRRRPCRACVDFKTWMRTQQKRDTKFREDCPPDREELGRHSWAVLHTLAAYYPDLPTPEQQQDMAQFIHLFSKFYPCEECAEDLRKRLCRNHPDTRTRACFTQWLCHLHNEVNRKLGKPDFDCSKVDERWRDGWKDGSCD
PolyA inh: blocks polyadenylation in yeast reporter cells | S. cerevisiae SKY197-pL101 polyadenylation reporter, beta-gal luminescence; efflux-impaired pdr1/pdr3 knockout yeast; score 100 = 6 SD above DMSO | activity score, % at 12 µM | 300,000 compounds, 0.02% hits;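 active means lowest replicate activity score at least 50, where 100 means six control SD above control mean; inconclusive means lowest score under 50 but half or more replicates reach 50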;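 further: yeast exposed to compound for 9 h at 30 °C; higher score means more reporter readthrough which indicates perturbed polyadenylation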
CaV13 ICDI inh: Primary screen for inhibitors of IQ motif and Ca2+-dependent inactivation inhibitor domain binding in CACNA1D, Förster resonance energy transfer in living cells, …; inhibition, % at 12.3 µM; 340,000 compounds, 0.098% hits; HEK cells, CFP/YFP FRET ICDI-IQ, plate reader, 10 min; percent FRET-ratio fall versus neutral wells;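 active means mean replicate inhibition of at least 30% and at least 1% of replicates passing that level; inconclusive means only one of the two criteria is met; inactive means neither criterion is met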;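 further: 0% = median of the neutral control wells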
IDE cell activ: activators of human insulin-degrading enzyme in cells; P14735; 340,000 compounds, 0.073% hits; AID 493087; activation, % at 5.96 µM; HEK cells, FAbeta-B cleavage, fluorescence polarization; 0% vehicle, 100% cell-free pure enzyme wells;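 active means activation above the mean of all tested compounds plus 3 SD, set per screening campaign, cut at about 17% in these data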
IDE cell inh: cellular human IDE inhibition; 320,000 compounds, 0.41% hits; inhibition, % at 5.59 µM; HEK cells, FAbetaB cleavage, fluorescence polarization; P14735;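 active means percent inhibition above the average of all tested compounds plus 3 SD, set per screening campaign, cut at about 16% in these data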;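 further: IDE supplied by intact live HEK cells; FP after avidin binding of uncleaved biotin substrate so inhibition keeps polarization high; 0% = DMSO wells and 100% = 60 µM reference IDE inhibitor Ii1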
PfM18AAP inh-1: blocks P. falciparum M18 aspartyl aminopeptidase. inhibition, % at 7.35 µM. AID 1822. 290,000 compounds, 1.2% hits. recombinant PfM18AAP, H-Glu-NHMec fluorogenic cleavage;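 active means inhibition above the campaign mean inhibition over all tested compounds plus 3 SD, cut at about 28% in these data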;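 further: 0% = plate median of test compound wells and 100% = 2 mM ZnCl2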
PfM18AAP inh-2: confirmation of Plasmodium falciparum M18 aspartyl aminopeptidase inhibitors; shares compounds with PfM18AAP inh-1; recombinant PfM18AAP, H-Glu-NHMec fluorogenic cleavage; inhibition, % at 7.35 µM; 2,400 compounds, 28% hits;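 active means mean inhibition over replicate wells above the hit cutoff set for the earlier primary screen, cut at about 29% in these data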;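 further: 0% = median of test compound wells and 100% = 2 mM ZnCl2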
CTSL1 counter: counter-screen for PFM18AAP inhibitors: confirmation of human cathepsin L inhibitors. shares compounds with PfM18AAP inh-1. purified cathepsin L1, Z-Leu-Arg-MCA fluorescence. inhibition, % at 5.96 µM. 2,400 tested, under 10 active;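 active means average inhibition across replicates above the hit cutoff set in the earlier primary screen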;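 further: 0% = median of test compound wells and 100% = Z-Phe-Ala-diazomethylketone 1 µM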
Target sequence (P07711 whole entry, looked up): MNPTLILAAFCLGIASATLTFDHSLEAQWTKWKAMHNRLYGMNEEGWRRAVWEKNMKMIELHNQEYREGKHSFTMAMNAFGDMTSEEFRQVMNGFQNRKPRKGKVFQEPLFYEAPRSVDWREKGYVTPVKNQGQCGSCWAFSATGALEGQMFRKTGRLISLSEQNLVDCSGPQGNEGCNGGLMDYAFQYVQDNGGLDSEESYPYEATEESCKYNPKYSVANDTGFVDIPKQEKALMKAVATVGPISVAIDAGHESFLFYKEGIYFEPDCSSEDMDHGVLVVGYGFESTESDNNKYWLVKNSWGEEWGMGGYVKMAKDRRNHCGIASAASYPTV
* = called active by the depositor; ? = inconclusive; . = no result shown.

SMILES | ALR inh | PolyA inh | CaV13 ICDI inh | IDE cell activ | IDE cell inh | PfM18AAP inh-1 | PfM18AAP inh-2 | CTSL1 counter
C=CCN1C(=O)c2ccc(C(=O)NCCc3ccc(OC)c(OC)c3)cc2C1=O | 2 | 2 | -6 | 4 | 3 | -2 | . | .
CCCCc1ccc(-c2csc(/C(C#N)=C/c3ccc(C)o3)n2)cc1 | 0 | -14 | -5 | -3 | 1 | 3 | . | .
CC(=O)n1c2ccccc2c2nc3ccccc3nc21 | -11 | 1 | . | 6 | -1 | -3 | . | .
COC(=O)C1=C2SC(C)C(=O)N2C(N)=C(C#N)C1c1cc(OC)c(OC)c(OC)c1 (stereo not drawn) | 10 | 2 | -6 | -4 | 0 | 16 | . | .
O=C(CNc1ccccc1)NNC1=NCCC1 | 2 | 19 | -16 | -1 | 2 | 9 | . | .
Cc1ccc(S(=O)(=O)NNC(=O)C(=O)NNS(=O)(=O)c2ccc(C)cc2)cc1 | 14 | -2 | -5 | 3 | 4 | 16 | . | .
CCOc1ccc(S(=O)(=O)NCCCl)cc1 | 40 | 1 | -1 | 4 | 2 | -12 | . | .
O=C(NC(=S)Nn1cnnc1)c1ccc(F)cc1Cl | 3 | -5 | -3 | 1 | 9 | 78* | 55* | -3
Cn1ccnc1SCC(=O)c1ccc(OC(F)F)cc1 | . | 12 | -2 | 4 | 2 | 0 | . | .
CCC1CCC2(CC1)NNC(=S)NN2 | -1 | -2 | -9 | 1 | 0 | 35* | 39* | 0
O=C(NNc1nc2c(F)cccc2s1)c1ccccc1 | 3 | -3 | 8 | 3 | -1 | 43* | 25 | -2
CCOC(=O)Cc1csc(NC(=O)NC2(C(F)(F)F)Oc3cc(Cl)c(Cl)cc3O2)n1 | 98* | 0 | 0 | -1 | 2 | 94* | 73* | -3
O=C(Cc1c(F)cccc1Cl)Nc1cccc(S(=O)(=O)NC2=NCCCCC2)c1 | . | 8 | -7 | 7 | 9 | . | . | .
CN=c1scc(C)n1/N=C/c1cc(Br)c(O)c(Br)c1 | . | -77 | -1 | 1 | -1 | 19 | . | .
O=C(NCCSc1c[nH]c2ccccc12)c1c(F)cccc1F | . | -6 | -6 | 2 | 3 | 7 | . | .
CCOC(=O)C(NC(=O)c1ccccc1OCC)(Nc1ncccn1)C(F)(F)F (stereo not drawn) | -2 | -9 | -6 | 3 | 5 | -9 | . | .
O=C(CSc1ncn[nH]1)Nc1nnc(-c2ccccc2)s1 | 4 | 18 | . | -6 | 4 | 64* | 66* | 2
Cc1cc2c(cc1C)-n1nnnc1C(N1CCCNCC1)C(=O)N2 (stereo not drawn) | . | . | -6 | . | . | . | . | .
COc1ccccc1OCCNC(=O)c1cccc(S(=O)(=O)N2CC(C)OC(C)C2)c1 (stereo not drawn) | 3 | 38 | -6 | 0 | 2 | 3 | . | .
O=[N+]([O-])c1ccccc1NC(=S)N/N=C/c1ccc(O)c(O)c1 | 70 | -5 | -5 | 2 | -4 | 59* | 40* | 1
O=C(CSc1nc2ccccc2[nH]1)Nc1cccc(S(=O)(=O)N2CCOCC2)c1 | . | -1 | -2 | -1 | -5 | 4 | . | .
O=C1CCCN1CCCNC(=S)Nc1ccccc1 | 1 | -6 | -4 | . | 1 | -6 | . | .
COc1cc(C)c(NC(=O)C(=S)NCCc2ccccc2)cc1C | -10 | 35 | 1 | 0 | 2 | 48* | 4 | 4
CCOC(=O)C1(Cc2ccccc2C)CCCN(C(=O)c2ccc(C(C)=O)s2)C1 (stereo not drawn) | . | . | -4 | . | . | . | . | .
NS(=O)(=O)c1ccc(NC(=S)NC2CCCCC2)cc1 | -4 | -4 | 1 | 0 | 3 | 43* | -4 | 1
Cc1cc(SCC(=O)c2ccc(O)c(O)c2)nc2ccccc12 | 100* | -12 | -4 | -1 | 7 | 46* | 21 | 3
CC(=O)N(CC(=O)N(CC(=O)O)c1ccc(Cl)cc1)c1ccc(Cl)cc1 | . | . | -5 | 1 | . | . | . | .
Nc1c(C(=O)Nn2cnnc2)cc([N+](=O)[O-])cc1[N+](=O)[O-] | -18 | -11 | . | . | 0 | 63* | 56* | 4
CC(C)C(C(=O)Nc1ncn[nH]1)N1C(=O)c2ccccc2C1=O (stereo not drawn) | -3 | 9 | . | 1 | 1 | 40* | 56* | 5

Source: PubChem (several laboratories)
